# Experimental data published in PubChem BioAssay.
# Molecular target: Torsin-1A-interacting protein 1 (Homo sapiens) (UniProt Q5JTV8)
# Test: LAP1 binders from COS7 cell lysate, primary screen, small-molecule microarray, 635/667 nm fluorescence (AID 1116)
# Conditions: COS7-hLAP1 lysate binding, 635 nm fluorescence, higher = more signal
# Chain of Torsin-1A-interacting protein 1 (Homo sapiens) (Q5JTV8 whole entry, looked up): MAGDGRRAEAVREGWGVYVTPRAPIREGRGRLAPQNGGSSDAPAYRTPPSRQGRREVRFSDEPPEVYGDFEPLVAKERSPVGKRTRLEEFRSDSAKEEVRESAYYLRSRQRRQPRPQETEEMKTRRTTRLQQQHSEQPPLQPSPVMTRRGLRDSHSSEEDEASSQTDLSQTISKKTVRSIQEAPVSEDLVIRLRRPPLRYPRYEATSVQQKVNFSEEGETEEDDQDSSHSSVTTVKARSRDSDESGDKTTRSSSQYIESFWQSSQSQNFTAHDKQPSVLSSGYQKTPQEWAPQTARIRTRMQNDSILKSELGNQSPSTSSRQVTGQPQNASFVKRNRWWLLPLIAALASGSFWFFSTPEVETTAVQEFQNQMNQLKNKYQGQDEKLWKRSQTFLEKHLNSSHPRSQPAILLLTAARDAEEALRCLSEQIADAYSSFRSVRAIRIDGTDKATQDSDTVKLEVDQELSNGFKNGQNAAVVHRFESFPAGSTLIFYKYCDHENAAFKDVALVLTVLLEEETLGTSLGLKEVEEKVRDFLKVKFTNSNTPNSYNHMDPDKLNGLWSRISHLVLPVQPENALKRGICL
row,Compound,composite z-score
1,CCCCC(CC)C(O)C1C=CC2C(=O)NC(=O)C2N1Nc1ccccn1 (configuration not stated),0.927
2,CC(C)C[C@@H]1NC(=O)[C@@H]2C[C@H](C(=O)NCCCC[N+](C)(C)C)[C@H](c3cccc(OCCO)c3)N2C1=O,1.05
3,COCCOC(=O)N1C(=O)[C@@]2(c3ccccc31)[C@H](c1ccccc1OCCO)N1[C@H](c3ccccc3)[C@H](c3ccccc3)OC(=O)[C@H]1[C@@H]2C(=O)N1CCc2cc(OC)c(OC)cc2C1,0.561
4,CN1C(=O)C2C=CC(C(O)COCc3ccccc3)N(Nc3ccccc3)C2C1=O (configuration not stated),0.661
5,[N-]=[N+]=NCc1ccccc1[C@H]1OC(c2ccc(OCCCO)cc2)=N[C@@]1(Cc1ccccc1N=[N+]=[N-])C(=O)NCCN1CCOCC1,1.79
6,C[N+](C)(C)CCCCNC(=O)[C@H]1C[C@H]2C(=O)NCC(=O)N2[C@H]1c1ccc(O)cc1,0.721
7,Cc1ccc(F)cc1S(=O)(=O)N[C@@H]1CCN(C(=O)c2ccc(OC(C)C)cc2)C1,0.521
8,COCCOC(=O)N1C(=O)[C@@]2(c3ccccc31)[C@H](c1ccc(OCCO)cc1)N1[C@H](c3ccccc3)[C@H](c3ccccc3)OC(=O)[C@H]1[C@@H]2C(=O)NC[C@H](O)c1ccccc1,0.839
9,CCCCC=C[C@@H](NC(=O)CCc1ccccc1)c1ccccc1,1.49
10,COc1ccc([Si](C)(C)[C@@H]2[C@@H](CCO)O[C@]3(C(=O)N(Cc4ccc(N5C(=O)c6ccccc6Oc6ccccc65)cc4)c4ccccc43)[C@H]2C)cc1,-1.06
11,CC[C@@H]1[C@@H]2C3C(=O)N(CC)C(=O)C3CC(=O)[C@@H]2[C@H](c2ccc(C)cc2)N1S(=O)(=O)c1ccc(C)cc1 (some centres not stated),1.22
12,COCCOC(=O)N1C(=O)[C@@]2(c3cc(C#CC4(O)CCCCCC4)ccc31)[C@H](C(=O)N1CCc3cc(OC)c(OC)cc3C1)[C@H]1C(=O)O[C@H](c3ccccc3)[C@H](c3ccccc3)N1[C@@H]2c1ccccc1OCCO,0.447
13,COc1ccc(C#Cc2ccc3c(c2)[C@]2(C(=O)N3)[C@H](C(=O)O)[C@H]3C(=O)O[C@H](c4ccccc4)[C@H](c4ccccc4)N3[C@@H]2c2ccc(OCCO)cc2)cc1,2
14,COc1ccc(C#Cc2ccc3c(c2)[C@]2(C(=O)N3)[C@H](c3ccc(OCCO)cc3)N3[C@H](c4ccccc4)[C@H](c4ccccc4)OC(=O)[C@H]3[C@@H]2C(=O)N2CCN(c3ncccn3)CC2)cc1,0.45
15,[N-]=[N+]=NCc1ccccc1[C@H]1OC(c2ccc(OCCCO)cc2)=N[C@@]1(Cc1ccccc1N=[N+]=[N-])C(=O)N1CCCCC1,1.44
16,CCCC=C(CCC)[C@@H](NS(=O)(=O)c1ccccc1)c1ccc(C(F)(F)F)cc1,1.31
17,COc1cc2c(cc1OC)CN(C(=O)[C@@H]1[C@H]3C(=O)O[C@H](c4ccccc4)[C@H](c4ccccc4)N3[C@H](c3ccc(O)cc3)[C@@]13C(=O)Nc1ccc(C#CCNC(N)=O)cc13)CC2,0.0623
18,COc1ccc([Si](C)(C)[C@@H]2[C@@H](CCO)O[C@]3(C(=O)N(Cc4cccc(N5C(=O)COc6ccccc65)c4)c4ccccc43)[C@H]2C)cc1,-0.028
19,C=CC[C@@]1(C(=O)NCCN2CCOCC2)N=C(c2ccc(OCCCO)cc2)O[C@@H]1c1ccccc1,1.06
20,O=C1c2ccccc2[C@](Cc2ccccc2I)(C(=O)NCC(F)(F)F)[C@H](c2ccc(CO)cc2)N1Cc1ccccc1,0.419
21,COc1ccc(C(=O)Nc2ccc3c(c2)[C@]2(O[C@@H](CCO)[C@H]([Si](C)(C)c4ccc(OC)cc4)[C@H]2C)C(=O)N3Cc2ccccc2)cc1,0.422
22,COC(=O)[C@@]1(Cc2ccc(OC)cc2)[C@H]2c3cc(C(=O)N(C)C)n(CCF)c3C[C@H]2CN1C(=O)c1ccccc1,1.01
23,COC(=O)c1c(CC[C@@H](CO)NC(=O)N[C@@H](C)Cn2cc(C3(O)CCCC3)nn2)oc(C(C)=O)c1C(=O)OC,0.711
24,CC1=C2[C@@H](CCc3ccccc3)OB(O)C[C@@H]2[C@@H]2C(=O)C=CC(=O)[C@@H]2C1,0.464
25,CCCNC(=O)[C@@]1(Sc2ccc(C)cc2)CC(=O)N(Cc2ccccc2)[C@@H]1c1ccc(CO)cc1I,0.285
26,CC(C)C(CO)N1C(=O)[C@@H]2[C@H]3C(=O)OCC=C[C@H]3OC23C=CCN(Cn2nnc4ccccc42)C(=O)[C@@H]13 (some centres not stated),-0.273
27,O=[N+]([O-])c1ccc(C[n+]2ccc(-c3ccc(CO)cc3)cc2)o1,1.12
